An excerpt weighted towards active compounds, which were near 19% of everything screened.
IL1B secr inh = inhibitors of inflammasome signaling (IL-1 beta secretion); 360,000 compounds, 4.7% hits; AID 743279; THP-1 LPS/ATP IL-1B secretion, AlphaLISA, 16 h; hits give low values; activity change, % at 57.5 µM; in the data active means activity change below about -50%; inconclusive means mostly about -30% to -49%
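Secreted IL-1B measured by AlphaLISA bead assay after 16 h compound exposure of THP-1 cells; compounds (final up to 57.5 uM) added 1 h before LPS (250 ng/mL) and ATP (1.25 mM) stimulation; lower signal means less secretion.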
TDP1 cell noCPT = qHTS for Inhibitors of human tyrosyl-DNA phosphodiesterase 1 (TDP1): qHTS in cells in absence of CPT | DT40 Tdp1-/- hTDP1 cells, no CPT, ATP luminescence, 48 h | Potency, µM (series often up to 46.2 µM), usual class: inhibitors | 420,000 compounds, 15% hits; further: nearly all actives have a fitted effect of over 55% in size
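Cells were dispensed at 400 per well, compounds added by pin tool, plates incubated ≥48 hr at 37 °C, then CellTiter-Glo added for 30 min at room temperature before luminescence reading. Line: DT40 Tdp1-/- complemented with hTDP1; camptothecin omitted.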
DT40 TDP1 CPT = growth inhibition of DT40 Tdp1-/-;hTDP1 cells with camptothecin (screen for TDP1 inhibitors); 420,000 compounds, 12% hits; chicken DT40 Tdp1-/-;hTDP1 cells + 20 nM CPT, ATP luminescence, 48 h; Potency, µM (top dose mostly 46.2 µM), usual class: inhibitors; further: nearly all actives have a fitted effect of over 55% in size
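Cell growth measured by CellTiter-Glo luminescence after a minimum 48 h, 37 C compound exposure with 20 nM CPT in Tdp1-knockout DT40 cells stably expressing hTDP1, seeded 400/well; qHTS titration format.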
HT1080 IDH1KD tx = toxicity to HT-1080 IDH1 knockdown cells (counter line); HT-1080 IDH1 knockdown viability, ATP luminescence, 48 h; Potency, µM (series often up to 46.1 µM), actives largely listed as cytotoxic; 360,000 compounds, 2% hits; AID 686971
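CellTiter-Glo luminescence after 48 h compound exposure at 37 degrees C of IDH1-knockdown HT-1080 cells in 5% FBS RPMI. %Activity scaled between DMSO wells and cell-free media wells, with curves fitted and assigned curve classes.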
HT1080NT lethal = kills 2HG-producing HT-1080-NT fibrosarcoma cells | HT-1080-NT fibrosarcoma viability, CellTiter-Glo ATP luminescence, 48 h | Potency, µM (series often up to 46.1 µM), actives largely listed as cytotoxic | 360,000 compounds, 1.6% hits | AID 686970;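 further: NT is the 2HG producing partner of a matched IDH1 knockdown line; nearly all actives have a fitted effect of over 55% in size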
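Compounds were tested in concentration-response format on HT-1080-NT cells for 48 hours at 37 degrees C. Cell viability came from CellTiter-Glo luminescence; curves were classified by r2, response magnitude and activity.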
Hits are given with their value; i = inactive; ? = inconclusive; nt = not tested or not shown; [ ] = another dose, or the depositor's remark. Unless noted, the call rests on the fitted dose curve; in most records, active means well fitted curve in the direction sought with a large enough effect; inconclusive means small, poorly fitted or top-dose-only effect, or another doubt; inactive means no such curve, though single readings can be large; an effect the other way counts as inactive or inconclusive.

SMILES | IL1B secr inh | TDP1 cell noCPT | DT40 TDP1 CPT | HT1080 IDH1KD tx | HT1080NT lethal
N#C/C(=N\Nc1ccc(Cl)cc1)C(=O)c1ccccc1 | -52 | 10µM | 9.2µM | ? | 2.6µM
Cc1ccc2nc(Cl)c3cc(C(=O)N4CCCCC4)sc3c2c1 | nt | i | ? | nt | nt
O=C(NCc1ccc(Cl)c(Cl)c1)c1cc(C2CCCCN2C(=O)c2ccccn2)on1 (stereo not drawn) | i | 18µM | 10µM | i | i
COc1ccc(C2c3c(ncn(CCCO)c3=N)Oc3ccc4ccccc4c32)cc1OC (stereo not drawn) | -100 | 18µM | 15µM | 23µM | ?
CCOC(=O)c1[nH]c(C)c(C(=O)NCCc2ccccc2)c1C | nt | i | i | nt | nt
CCC(C)/C=C/C1=CC2=C(Cl)C(=O)C3(C)OC(=O)C(C(=O)C(C)C(C)O)C3C2=CO1 (stereo not drawn) | i | 18.4µM | 11.6µM | i | i
O=C(COC(=O)c1cc(Cl)cc(Cl)c1)NCc1ccco1 | i | i | i | i | i
CC(C)CC1C(=O)N(Cc2cn(Cc3ccco3)nn2)CCS(=O)(=O)N1Cc1ccc(-c2ccc(F)cc2)cc1 (stereo not drawn) | -72 | 16µM | ? | ? | ?
Cc1c(O)ccc(NC(=O)/C=C/c2ccccc2)c1C | i | 14.6µM | 18.4µM | i | i
CCOc1ccc(CNCCSc2nnnn2C)cc1OC | nt | i | i | nt | nt
O=C1CCCC/C1=N\Nc1ccc(OCc2ccccc2)cc1 | i | i | i | 5.17µM | ?
CN(C)CCNC(=O)c1ccc2c(c1)N(Cc1ccccc1)C(=O)c1ccccc1S2(=O)=O | nt | i | i | nt | nt
CCOC(=O)c1ccccc1NC(=S)N1CCN(C2CCCCC2)CC1 | i | ? | i | i | i
CC1CN(c2nc(-c3ccccc3)nc3ccccc23)CC(C)O1 (stereo not drawn) | i | ? | ? | i | i
O/C(=C\c1ccc2ccccc2n1)c1ccc(O)cc1O | i | i | i | ? | ?
CCSc1ncc(Cl)c(C(=O)Nc2ccc(S(=O)(=O)N3CCC(C)CC3)cc2)n1 | nt | 5.8µM | 14.6µM | nt | nt
COc1ccc(OC)c(-c2cc(C(=O)Nc3ccccc3C(N)=O)c3ccccc3n2)c1 | i | 8.2µM | 20.6µM | ? | i
CC(C)(C)OC(=O)n1cc(/C=N/NC(=O)c2ccco2)c2ccccc21 | -59.9 | i | i | i | ?
c1ccc(CNc2c3ccccc3nc3ccccc23)cc1 | -99.9 | 18.4µM | 13µM | ? | ?
COC(=O)c1sc2ncccc2c1OCc1ccc(Cl)cc1 | i | i | i | i | ?
COc1ccc(C2(C(=O)NCC3Cc4cccc(-c5nc(C)cnc5C)c4O3)CCCC2)cc1 (stereo not drawn) | nt | i | ? | nt | nt
COc1cccc(/C=C/c2nc(C#N)c(N(C)Cc3ccccc3)o2)c1 | nt | 23µM | ? | nt | nt
COc1ccc(Cn2c(=N)c(C(=O)NC3CCCCC3)cc3c(=O)n4ccccc4nc32)cc1 | i | 8.2µM | 18µM | i | i
CN(C)CCNc1nc(Oc2ccccc2)c2sccc2n1 | i | i | i | i | i
CSc1ccc(CNC(=O)C2CCC(=O)N(CCc3ccc(Cl)cc3)C2)cc1 (stereo not drawn) | i | ? | i | i | i
SMILES | IL1B secr inh | TDP1 cell noCPT | DT40 TDP1 CPT | HT1080 IDH1KD tx | HT1080NT lethal
CCCC(=O)c1cc(F)c(N2CCN(S(=O)(=O)c3ccccc3)CC2)cc1C | -58.8 | 11.2µM | 16.4µM | i | i
O=C(NCc1ccco1)c1cccc2c(-c3ccc(F)c(F)c3)coc12 | ? | ? | ? | i | i
COc1cccc(/C=N/NC(=S)Nc2cccc(C(=O)O)c2)c1O | i | i | ? | i | i
CCC(=O)NC(NC(=S)Nc1cccc2cccnc12)C(Cl)(Cl)Cl (stereo not drawn) | i | 14.6µM | 18.4µM | i | i
COC(=O)[C@]12CCCCC=C1N(Cc1ccc3c(c1)OCO3)C(=O)[C@H](CC(=O)N1CCCC1)C2 | i | ? | ? | i | i
CCN1C(=O)/C(=C2\C=Cc3cc(C)ccc3N2CC)OC1=S | i | ? | ? | i | i
Cc1cc(C(=O)Cn2nc(C(=O)O)c3ccccc3c2=O)c(C)n1CCc1ccc(Cl)cc1 | i | ? | 21µM | i | i
Cc1ccc(CN2CCN(C3CCN(C(=O)Nc4ccc(C)cc4Cl)CC3)C(=O)C2=O)cc1 | nt | ? | i | nt | nt
COc1ccc2cc(C(=O)C3CCCN(C(=O)/C=C/c4ccccn4)C3)ccc2c1 (stereo not drawn) | i | 21µM | ? | i | i
CCOC(=O)c1nn(-c2ccc(C)cc2)cc1C(=O)c1ccccc1 | i | i | i | i | i
O=C(c1ccc2c(c1)N(Cc1ccc(Cl)cc1)C(=O)c1ccccc1S2=O)N1CCN(c2ccccc2F)CC1 (stereo not drawn) | nt | 21µM | 23µM | nt | nt
O=C(CNc1ccc(C(F)(F)F)cc1[N+](=O)[O-])OCC(=O)c1ccccc1 | i | i | i | i | i
CC(=O)C(Cc1cccc(F)c1)(Cc1cccc(F)c1)C(C)=O | i | i | i | i | i
CSc1ccc(CCNC(=O)c2cc(C)nn2-c2ccccc2)cc1 | i | ? | i | i | i
O=C(COC(=O)Cc1c[nH]c2ccccc12)Nc1cccc(Br)c1 | i | ? | i | i | i
CCCCCCn1cc(CN2CC(N3CCCCC3)CS2(=O)=O)nn1 (stereo not drawn) | i | i | i | i | i
O=C(c1ccc2n[nH]nc2c1)N1CCN(c2ccc(C(F)(F)F)cn2)CC1 | i | ? | 16.4µM | i | i[9.24 µM]
Clc1nc(CN2CCCCC2)nc2sc3c(c12)CCCC3 | ? | 10µM | ? | i | i
CC(C)c1ccc(N2C(=O)CC(Sc3ncn[nH]3)C2=O)cc1 (stereo not drawn) | i | 4.6µM | 4.6µM | i | i
Cc1ccc(OCC(=O)N2N=C(c3cccnc3)CC2(O)C(F)(F)F)cc1C (stereo not drawn) | i | ? | 16µM | i | i
Cc1cccc(-c2nc(CCNC(=O)c3ccccc3Br)cs2)c1 | nt | 21µM | 18µM | nt | nt
O=C1c2cccc3cccc(c23)C(=O)N1/N=C/c1ccc(O)cc1O | i | i | i | i | i
CCOC(=O)CNC(=O)c1ccc(C)cc1 | i | i | i | i | i
CC(C)(C)OC(=O)N(Cc1ccccc1)Cc1ccccc1OCc1ccc(NC(=O)C2CCC2)cc1 | -68 | ? | 18µM | i | i
Clc1ccc(-n2nnnc2-c2cnc(-c3ccncc3)nc2-c2cccs2)cc1 | i | ? | ? | i | i
